Screening data as filed in PubChem.
Shown are actives, neighbours in structure and some others; about 6.2% of the full set was active somewhere.
Marburg entry inh = inhibitors of Marburg virus binding or cell entry; Potency, µM (highest dose often 37.8 µM), for inactives: at the top dose activity change, negative = inhibition, actives largely listed as inhibitors; Marburg virus pseudotyped entry inhibition, cell reporter; 1.8% of 300,000 active; calls by dose curve; tested in HEK293 cells; further: potency means the concentration at half of the fitted maximal effect
HCMV antiviral = inhibitors of human cytomegalovirus | 4.5% of 410,000 active | HFF cells, HCMV-luciferase reporter, 72 h; stronger effect = lower value | activity change, negative = inhibition, % at 57.5 µM; in the data active means activity change below about -60%; inconclusive means no clear call, values can overlap the other calls; inactive means above about -39%
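Two-dose cell screen: HFF monolayers treated with compounds and infected with luciferase-expressing HCMV at 1 PFU/cell, 72 h at 37C, then lysed for luciferase measurement.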
Lassa entry inh = blocks Lassa virus binding to or entry into cells | Lassa virus pseudotype entry inhibition, cell reporter | Potency, µM (doses to about 37.9 µM), without a hit: top-dose activity change, negative = inhibition, hits mostly inhibitors | 1.2% of 300,000 active | AID 540256; calls by dose curve; tested in HEK293 cells; further: potency means the concentration at half of the fitted maximal effect; nearly all actives have a fitted effect of over 50% in size
FMDV inh = foot and mouth disease virus antiviral activity; FMDV antiviral cell-based qHTS; 1.2% of 410,000 active; Potency, µM (highest dose often 57.9 µM), for inactives: top-dose activity change, negative = inhibition, actives largely listed as inhibitors; calls by dose curve; tested in HEK293T cells; further: read-out not given here; potency means the concentration at half of the fitted maximal effect; nearly all actives have a fitted effect of over 45% in size
* marks the source's active call; other numbers are inactive results; ? = inconclusive; nt = not tested or not shown; [ ] = dose if it differs, or a comment. On the % scale 0 is the no-effect control and ±100 the full control effect.

SMILES | Marburg entry inh | HCMV antiviral | Lassa entry inh | FMDV inh
c1ccc(CCSc2ncnc3nc[nH]c23)cc1 | ? | ? | -26% | 24%
COc1ccc(C(=O)OCC(=O)NC2CCCC2)cc1OC | -19%[46.1 µM] | -10 | 13%[46.1 µM] | -1%
COc1cc(Cl)c(NS(=O)(=O)c2cc3[nH]c(=O)c(=O)[nH]c3cc2C)c(OC)c1 | nt | 2 | 22%[46.1 µM] | -3%
COc1ccc(C2NC(=S)NC(C)=C2C(=O)Nc2ccccn2)cc1 (configuration not stated) | nt | 74 | nt | 60%
Cn1c(=O)c2cn(Cc3ccc(Cl)cc3)cc2n(C)c1=O | -14% | -31 | 1% | -17%
Cc1ccc(C(=O)Nc2ncc3c(Cl)cccc3n2)cc1 | ? | -90* | ? | 10µM*
O=C(C1CC(=O)N(c2ccc3c(c2)OCCO3)C1)N1CCN(c2ccccc2)CC1 (configuration not stated) | 4% | -70* | -12% | ?
COc1cc(Nc2nc3ccccc3nc2NS(=O)(=O)c2ccc([N+](=O)[O-])cc2)cc(OC)c1OC | 19%[46.1 µM] | -74* | ? | -33%
Cc1ccc(S(=O)(=O)N(C)c2ccc(C(=O)Nc3cccc(C)n3)cc2)cc1 | ? | -77* | -14% | 25µM*
Cc1nn(Cc2c(F)c(F)c(F)c(F)c2F)c(C)c1NC(=O)c1ccc(COc2ccc(Cl)cc2Cl)o1 | ? | -81* | ? | -10%
O=C(CCl)Nc1cccc(S(=O)(=O)NC2=NCCCCC2)c1 | nt | -102* | nt | ?
COc1ccc2nc(C)cc(SCC(=O)NNC(=O)COc3ccccc3)c2c1 | -15% | ? | -5% | -12%
O=C(Nc1cccc(S(=O)(=O)NC2=NCCC2)c1)c1ccc(F)cc1 | nt | ? | nt | -16%
CN(C)S(=O)(=O)c1ccc(C(=O)NCCN2C(=O)S/C(=C\c3cccnc3)C2=O)cc1 | 15%[46.1 µM] | 35 | 2% | 26%
O=C(Cc1c(F)cccc1Cl)Nc1cccc(S(=O)(=O)NC2=NCCCCC2)c1 | -2% | -3 | ? | 7%
CCOC(=O)c1sc(NC(=O)CCN2CCN(C)CC2)c(C(=O)OCC)c1C | 0% | ? | 11µM* | -20%
CCOC(=O)N1CCN(Cc2cc(Cl)c3cccnc3c2O)CC1 | ? | -92* | ? | -24%
COc1cc(C(=O)NCc2cccnc2)ccc1OCC(=O)Nc1cccc(C(F)(F)F)c1 | ? | -73* | ? | 11µM*
COc1ccc(C(=O)Nc2ccnn2C2CCN(Cc3cn(C)nc3C)CC2)cc1 | nt | 6 | nt | ?
CCOc1ccc2c(ccc(/C=C/c3cc(C)c4cccnc4c3O)[n+]2C)c1 | 16µM* | nt | ? | ?
O=C1NC(=O)C(C2CCCCCC2)C(=O)N1 | 15%[46.1 µM] | -66* | 22%[46.1 µM] | -8%
CC(C)Oc1ccccc1/C=N/NC(=O)C1CC1 | 15%[46.1 µM] | -37 | -9% | 14%
Nc1ncc(-c2cccc(S(N)(=O)=O)c2)c2scc(-c3ccc(F)c(Cl)c3)c12 | nt | nt | 22µM* | nt
Cc1cc(Cl)ccc1NC(=O)COC(=O)c1nc2nccc(C)n2n1 | ? | 14 | 2% | 25%
COc1cccc2c1C(=O)C=C(C)C2=O | 11µM* | -33 | 11µM* | ?
SMILES | Marburg entry inh | HCMV antiviral | Lassa entry inh | FMDV inh
COc1ccc(NCc2nnc(SCC(=O)Nc3ccc(OC)cc3OC)o2)cc1 | ? | 3 | ? | -12%
Cc1[nH]n(-c2ccccc2)c(=O)c1C(=O)c1ccccc1 | -29%[46.1 µM] | 58 | ? | -2%
COC(=O)Cn1c(=O)c2c(nc3n2CCCN3CCc2ccccc2)n(C)c1=O | 5%[46.1 µM] | -64* | -1%[46.1 µM] | 1%
C(=C\c1nc(N2CCCC2)c2ccccc2n1)/c1ccccc1 | 7.1µM* | -72* | ? | ?
CCOC(=O)c1c(CC(C)C)csc1NC(=O)C(C)C | -18% | -13 | -3% | 0%
Cc1ccc(CNC(=O)Cn2cc(C(=O)c3ccc(Cl)cc3)c(=O)c3ccc(C)nc32)cc1 | nt | -15 | -19%[46.1 µM] | -16%
CN(C)CCNC(=O)c1cccc(-c2cnc3c(NC=O)cc(-c4cccs4)cn23)c1 | nt | -87* | nt | 13%
N#Cc1ccccc1S(=O)(=O)N1CCN(c2nc(-c3ccccc3)nc3ccccc23)CC1 | nt | -22 | nt | -10%
